Source: PubChem (Broad Institute)
Many of the other results were omitted from the sample, so hits are more common in it than they were.
Tgondii IFNg – T. gondii growth inhibition under IFN-gamma; 69,000 tested, 3.8% active; Toxoplasma gondii growth in IFN-gamma-treated host cells; active compounds read low; activity change, negative = inhibition, % (concentration not given with the values); in the data active = activity change below about -70%, passing the limit was not always enough;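 also: host cells are HeLa cells infected with Toxoplasma gondii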
Active calls of the source: *.

Screening Cc1oc(-c2ccccc2)nc1Cc1noc(-c2ccncc2)n1 returned Tgondii IFNg 7.
`CC(=O)[C@H]1CC[C@H]2[C@@H]3CCC4=CC(=O)CC[C@]4(C)[C@H]3CC[C@]12C` gave Tgondii IFNg -88*.
COc1ccc(-c2nc3c(s2)CN(S(=O)(=O)c2ccc(C)c(C)c2)CC3)cc1OC was read as Tgondii IFNg -98*.
CCOc1ccccc1-c1nc(CSc2nc3c(c(=O)[nH]2)CN(Cc2ccccc2)CC3)c(C)o1 was read as Tgondii IFNg 2.
Cc1cc(C)c(S(=O)(=O)N2CCc3nc(-c4ccccc4)sc3C2)c(C)c1 was read as Tgondii IFNg -6.
CCCC(=O)Nc1ccc2c(c1)C(=O)N(C)C[C@@H](OC)[C@H](C)CN(Cc1cc(-c3ccccc3)on1)[C@H](C)CO2 was read as Tgondii IFNg -81*.
CCOC(=O)[C@@]12CCCN(Cc3ccccn3)C[C@@H]1CN(C(C)C)C2 was read as Tgondii IFNg 17.
`CC1CCN(C(=O)c2nc(-c3cccc(F)c3)n3c2CCCCC3)CC1` gave Tgondii IFNg -59.
For O=C(c1ccoc1)N1C[C@H]2CN(c3cncnc3)C(=O)[C@H]2C1 the results were Tgondii IFNg -7.
`COc1ccc(-c2nc(C)c(CCNC(=O)C(=O)Nc3ccccc3F)s2)cc1OC` gave Tgondii IFNg 65.
CCN1C(=O)CCc2cc(NS(=O)(=O)c3ccc(C)c(Cl)c3)ccc21 was read as Tgondii IFNg -83*.
`CC(C)(C)NCC(O)COc1ccccc1C(=O)CCc1ccccc1` (stereo not given) gave Tgondii IFNg -30.
`COc1cccc(CC(=O)N2CCc3nc(-c4ccc(F)cc4)nc(C)c3CC2)c1` gave Tgondii IFNg -6.
Cc1cc(C)n(CC(C)NC(=O)c2cc(COc3ccccc3)[nH]n2)n1 (stereo not given) was read as Tgondii IFNg -33.
Screening COc1ccc(-c2nc3c(s2)CN(C(=O)Nc2cccc(C)c2)CC3)cc1OC returned Tgondii IFNg -28.
For COc1ccccc1CC(=O)NCCn1cc(-c2ccncc2)c(-c2ccccc2F)n1 the results were Tgondii IFNg -49.
For CC(C)C(C)N(CCn1c(=O)oc2ccccc21)Cc1ccco1 (stereo not given) the results were Tgondii IFNg -3.
`COc1ccc(-c2nc3c(s2)CN(S(=O)(=O)c2cccc(Cl)c2)CC3)cc1` gave Tgondii IFNg 0.
`CNCc1ccccc1` gave Tgondii IFNg 9.
Cc1cc2c(cc1NC(=O)Cc1c(C)oc3c1C(=O)CC(C)(C)C3)OCCO2 was read as Tgondii IFNg 6.
COc1cccc(S(=O)(=O)Nc2ccc3c(c2)C(=O)N(C)C[C@@H](OC)[C@H](C)CN(Cc2ccccc2F)[C@H](C)CO3)c1 was read as Tgondii IFNg -97*.
For Cc1cnc(C(=O)N2CCCC(Cc3ccccn3)C2)cn1 (stereo not given) the results were Tgondii IFNg -26.
For O=C(Nc1ccccc1OCCCc1ccccc1)c1ccccn1 the results were Tgondii IFNg 5.
For COc1ccc(CCNC(=O)c2nc(-c3cccc(F)c3)n3c2CCCCC3)cc1OC the results were Tgondii IFNg -115*.
For COC(=O)c1sc2cc(-c3ccc(F)cc3)sc2c1C the results were Tgondii IFNg 31.
Screening COc1ccc(C2NCCc3c2[nH]c2ccccc32)cc1CN1CCN(c2ccc([N+](=O)[O-])cc2)CC1 (stereo not given) returned Tgondii IFNg -117*.
For COc1cccc(CNc2nc(-c3nnc(-c4ccc(C)cc4)o3)nc3ccccc23)c1 the results were Tgondii IFNg -11.
Screening CCC1c2cccn2CCN1C(=O)c1cccc(C#CC(C)(C)O)c1 (stereo not given) returned Tgondii IFNg -16.
`Cc1oc(-c2ccc(C(=O)NC3CCCC3)cc2)nc1CN1CCN(c2ccccc2)CC1` gave Tgondii IFNg 43.
CCCCOC(=O)c1ccc(NC(=O)Nc2ccc(Cl)c(Cl)c2)cc1 was read as Tgondii IFNg -62.
`CC(NC(=O)c1cn2c(n1)CCCC2)c1cccnc1` (stereo not given) gave Tgondii IFNg -11.
Screening CC1c2ncc(CNC(=O)C3CC3)n2CCN1Cc1ccccn1 (stereo not given) returned Tgondii IFNg 11.
COCC1CC2(CCN(C(=O)C3=CCCC3)CC2)CN1S(C)(=O)=O (stereo not given) was read as Tgondii IFNg -35.
For CCCN(CCC)S(=O)(=O)c1ccc(NC(=O)c2ccc3c(c2)OCO3)cc1 the results were Tgondii IFNg -65.
CN1Cc2ccccc2CC2(CCN(C(=O)c3cccn3C)CC2)C1=O was read as Tgondii IFNg 0.
Screening CCC1=N[C@@]2(CC[C@@H]3CN(C(=O)NCC4CCCCC4)C[C@H]32)C(=O)N1CC returned Tgondii IFNg 22.
`COc1ccc2oc(=O)c(C(=O)Nc3c(C)n(C)n(-c4ccccc4)c3=O)cc2c1` gave Tgondii IFNg 29.
Screening O=C(COc1ccccc1Cl)Nc1cncc(-c2nc3ccccc3o2)c1 returned Tgondii IFNg 5.
Screening Cc1ccc(C2c3[nH]c4ccccc4c3CCN2C(=O)Cc2cccs2)cc1 (stereo not given) returned Tgondii IFNg -125*.
Screening CC1CCN(S(=O)(=O)c2ccc3c(ccc(=O)n3CC(=O)Nc3ccc(F)c(Cl)c3)c2)CC1 returned Tgondii IFNg -66.
Cn1c(CNC(=O)Cn2c(=O)cc(C(=O)N3CCCCC3)c3ccccc32)nc2ccccc21 was read as Tgondii IFNg 13.
For CNc1nc(-c2ccnc3c2ccn3C)nc2c1CCC2 the results were Tgondii IFNg -27.
Screening O=C(CSc1nc2ccccc2o1)c1ccc2c(c1)OCCO2 returned Tgondii IFNg 52.
O=S(=O)(c1ccccc1F)N1CCC(c2nc3ccc(-c4ccncc4)cn3n2)CC1 was read as Tgondii IFNg -28.
For COc1ccc2[nH]cc(C3N4CC5(C)CN3CC(C)(C4)C5=O)c2c1 (stereo not given) the results were Tgondii IFNg 11.
CC(C)NC(=O)N1CCC2(CC1)CC(CC(=O)N1CCCC1)c1ccccc12 (stereo not given) was read as Tgondii IFNg -32.
For COc1cc2nc(N3CCCN(C)CC3)nc(NC3CCN(Cc4ccccc4)CC3)c2cc1OC the results were Tgondii IFNg -88*.
CCOCC1CN(S(=O)(=O)CC)Cc2ncn(CC3CC3)c21 (stereo not given) was read as Tgondii IFNg 83.
C[C@]12CCC(=O)C=C1CCC1C2C(=O)C[C@@]2(C)C1CC[C@]2(O)C(=O)CO (stereo not given in full) was read as Tgondii IFNg 12.
COc1ccc(-c2nc(Cn3c(=O)c4c(C)cc(C)nc4n(C)c3=O)c(C)o2)cc1OC was read as Tgondii IFNg -10.
Screening O=C(O)CN1CCC2(CC1)CC(=O)N(CC1CC1)c1ccccc12 returned Tgondii IFNg -1.
For Cn1c(-c2ccc(-c3nccn3CCn3cccn3)o2)nc2ccccc21 the results were Tgondii IFNg 7.
Screening Cc1cc(C#N)cc(C)c1Oc1nc(Nc2ccc(C#N)cc2)nc(N)c1Br returned Tgondii IFNg -86*.
`O=C1CC(c2ccsc2)c2cc3cn[nH]c3cc2N1` (stereo not given) gave Tgondii IFNg 1.
Cc1nc2sccn2c1C(=O)NCC1(c2ccc(F)cc2)CCOC1 (stereo not given) was read as Tgondii IFNg -1.
For O=C(Cn1cnnn1)N1CC(=O)N(C2CCCCC2)CC(OCc2ccccc2)C1 (stereo not given) the results were Tgondii IFNg 9.
Screening C[C@H](CO)N1C[C@H](C)[C@@H](CN(C)C(=O)C2CCCCC2)OCCCC[C@H](C)Oc2ccc(NS(=O)(=O)c3ccccc3)cc2C1=O returned Tgondii IFNg -78*.
For O=C1CO[C@H]2CN(S(=O)(=O)c3ccccc3F)C[C@@H]2N1 the results were Tgondii IFNg 12.
For CCCCc1nc2ccccc2c(=O)n1NC(=O)c1c(O)c2ccccc2n(CCC)c1=O the results were Tgondii IFNg -114*.
Cc1ccc(NC(=O)c2ccoc2)cc1NCC#N was read as Tgondii IFNg 45.
For Cc1ccc(-c2nc(C)c(CCNC(=O)C(C)(C)C)s2)cc1 the results were Tgondii IFNg inactive.
Screening CC(C)N1CCCCC(C2CCN(c3ncccn3)CC2)C1=O (stereo not given) returned Tgondii IFNg -1.
For O=C(NC1CCCCCC1)c1nc(Nc2ccc(F)cc2)c2ccccc2n1 the results were Tgondii IFNg -20.
